# Rows were chosen to be rich in hits. Some 5.3% of all compounds tested hit in one or more screens of this group.
# ALR inh = human ALR oxidase inhibition via reduced H2O2; AID 485317; purified ALR, DTT oxidation, H2O2 HRP-luminol luminescence; 290,000 compounds, 3.8% hits; inhibition, % (no concentration beside the values); P55789;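 active means mean replicate inhibition above about 79%, with every replicate also reaching it, limit read from the data; inconclusive means only one of the two criteria met; inactive means mean below limit and not every replicate reaching it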
# Target sequence (P55789 whole entry, looked up): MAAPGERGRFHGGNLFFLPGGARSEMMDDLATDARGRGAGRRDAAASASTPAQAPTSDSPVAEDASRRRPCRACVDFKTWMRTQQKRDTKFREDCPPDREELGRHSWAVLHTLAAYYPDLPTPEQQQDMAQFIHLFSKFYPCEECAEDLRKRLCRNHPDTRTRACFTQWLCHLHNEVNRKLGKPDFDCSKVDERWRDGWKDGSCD
# PfM18AAP inh = PfM18AAP enzyme inhibition. AID 1822. recombinant PfM18AAP, H-Glu-NHMec fluorogenic cleavage. 290,000 compounds, 1.2% hits. inhibition, % at 7.35 µM;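 active means inhibition above the campaign mean inhibition over all tested compounds plus 3 SD, cut at about 28% in these data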;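 further: 0% = plate median of test compound wells and 100% = 2 mM ZnCl2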
# SUMO Mot1 rescue = SUMOylation pathway inhibition by Mot1-301 growth rescue; AID 2716; S. cerevisiae Mot1-301 growth rescue, ATP luminescence, 38.5C; percent above DMSO median, 100 means doubled; growth rescue, % at 18.8 µM; 320,000 compounds, 1% hits;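 active means every valid replicate shows activation above 250% relative to neutral control wells; inactive means the rest, any valid replicate at or below 250%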;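 further: OY570 slx delta 5 strain wells were the positive control but not used for scaling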
# HIF act = HIF pathway transcriptional activation; U2OS HRE-luciferase reporter, luminescence; normalized: DMSO 0%, desferrioxamine 100%; AID 1910; activation, % at 7.5 µM (by protocol); 300,000 compounds, 0.32% hits;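 active means mean activation of at least 10% of the iron chelator positive control signal, with at least half of replicates also reaching 10%; inconclusive means mean and replicate majority disagree about reaching 10%; inactive means mean and most replicates under 10%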
# An asterisk follows results filed as active; i = inactive; ? = inconclusive; · = no result shown.
SMILES,ALR inh,PfM18AAP inh,SUMO Mot1 rescue,HIF act
COc1ccc(NS(=O)(=O)c2cccc(NC(=O)COc3ccccc3[N+](=O)[O-])c2)cc1,-5,·,-3,·
CCc1ccc2nc3n[nH]c(N)c3cc2c1,90*,5,·,1
O=[N+]([O-])c1ccccc1S(=O)(=O)NC1CCCCCCC1,-8,0,12,0
CCOc1ccc(N(CC(=O)NN=C2CCN(C)CC2)S(C)(=O)=O)cc1,91*,-6,-6,0
CCCN1CCCc2cc(CN)ccc21,100*,14,15,0
CN(C)c1ccc(C(=S)N2CCOCC2)cc1,99*,-4,39,·
COc1cccc(/C=N/NC(=O)C(C)Sc2ccccc2)c1 (centres undefined),-5,-8,9,0
Cc1ccc(CNC(=O)c2ccccc2NC(=O)CN2CC(C)OC(C)C2)cc1 (centres undefined),2,0,-1,0
CCN(CC)c1ccc([N+](=O)[O-])cc1/C=N/NC(=O)CC#N,9,24,-11,-4
CCOc1cc(CNc2ccc(CNc3ncn[nH]3)cc2)ccc1OCc1ccccc1,18,40*,8,0
CCOc1cc(/C=C2/N=C(C)C(C(=O)OC)=C2O)ccc1O,99*,18,i,-1
CCN(CCC#N)c1ccc(/C=N/Nc2nc(C)cc(=O)[nH]2)c(C)c1,99*,4,12,0
C=CCSC1=N/C(=C\c2sccc2C)C(=O)S1,53,-1,-3,1
CCN1CCN(CCCOc2ccc(-c3ccccc3)cc2)CC1,-4,-8,91,60*
Cc1ccccc1CSCC(=O)N1CCN(c2ccccc2)CC1,99*,-1,-1,2
O=C(Nc1ccccc1Br)c1ccc(N2CCCC2=O)cc1,-5,·,-21,3
Cc1ccc(-c2cnn3c(N4CCOCC4)cc(C)nc23)cc1,93*,4,357,2
Cc1ccc(C(c2sc3ncnn3c2O)N2CC(C)CC(C)C2)cc1 (centres undefined),-5,30*,-6,0
O=S(=O)(c1ccc(Cl)cc1)c1cc(O)ccc1O,99*,-4,11,-1
O=C(CNC(=O)c1ccccc1F)OCc1nc2ccccc2s1,-2,11,-1,3
CN1CCN(C(=S)NC(=O)c2ccco2)CC1,-7,1,-13,0
Cc1cs/c(=N\N=C\c2ccccc2)n1Cc1ccco1,84*,-2,6,·
CN1CCN(NC(=O)CN2C(=O)/C(=C/c3ccccc3Cl)SC2=S)CC1,99*,10,41,0
CC(C)(C)c1csc(NC(=O)CSC2=NCCS2)n1,99*,7,7,1
CC(OC(=O)Cn1[nH]c(=O)c2ccccc2c1=O)C(=O)Nc1ccc(Cl)cn1 (centres undefined),-1,·,14,·
SMILES,ALR inh,PfM18AAP inh,SUMO Mot1 rescue,HIF act
CC(=O)c1cc(CC=C(C)C)c(O)cc1O,83*,-4,-17,0
COc1cccc(N2CCN(C(=O)CCS(=O)(=O)c3ccc4c(c3)oc(=O)n4C)CC2)c1,98*,7,92,0
O=C(CCc1nc2ccccc2s1)OCC(=O)c1ccccc1,-2,3,-13,1
O=C(NC1CCCCC1)C(c1ccccc1)N1CCc2ccccc21 (centres undefined),98*,6,11,0
COc1cc(/C=N/NC(=O)CCn2nc(C)cc2C)ccc1O,·,3,-3,0
COc1ccccc1OCCN(C#N)c1nc(N(C)C)nc(N(C)C)n1,0,-3,3,0
CCOC(=O)Cc1csc(N/N=C\c2ccc(N(C)C)cc2)n1,-4,38*,-4,1
COc1cccc(/C=C2\SC(N3CCCC(C)C3)=NC2=O)c1OC (centres undefined),97*,10,-7,2
CCC1(C(=O)O)NC(c2cc(OC)ccc2O)C2C(=O)N(Cc3ccccc3)C(=O)C21 (centres undefined),87*,0,20,·
CCN1CCN(CC(=O)Nc2cc(C(F)(F)F)ccc2OCCOC)CC1,·,6,-14,0
COc1ccccc1C(C[N+](=O)[O-])c1c(N)n(C)c(=O)n(C)c1=O (centres undefined),6,24,594*,0
Cc1ccc(S(=O)(=O)Cc2ccc(C(=O)N3CCN(Cc4ccccc4)CC3)o2)cc1,94*,-3,-7,·
CCOc1ccc(S(=O)(=O)N2CCCCC2)cc1NC(=O)C1CCC1,-9,·,1,0
COc1ccc2cc3cc(C(=O)N4CCN(c5ccccn5)CC4)oc3nc2c1,-2,5,20,56*
COc1ccc(CNC(=S)N/N=C/c2ccc(O)c(OC)c2)cc1,87*,8,-5,20*
CSc1ccc(CN2CCC(N3CC(C)OC(C)C3)CC2)cc1 (centres undefined),2,-4,285*,0
CC[n+]1c(/C=C/c2ccc(N(C)C)cc2)ccc2ccccc21,98*,5,-19,1
CCc1cccc(CC)c1NC(=O)C1SC(=Nc2ccccc2C)C(c2nc3ccccc3s2)=C1N (centres undefined),-1,-6,-8,2
CCOC(=O)CNC(=O)CSc1nc(Cc2cccs2)nc2ccccc12,79*,3,-5,0
COc1ccc(-c2cc(-c3n[nH]c(=S)n3-c3ccccc3OC)[nH]n2)cc1,88*,3,-11,0
N#CC1=C(N)N(c2ccccc2)C(c2ccco2)C1(C#N)C#N (centres undefined),94*,4,-11,0
COc1ccc(CNC(=O)c2coc(=O)c3ccccc23)c(OC)c1,2,4,8,0
COc1ccc(N(C)C(=O)c2cn(CC(C)C)c(=O)c3cc(OC)c(OC)cc23)cc1,-11,2,6,0
Nc1nnc(CCC2CCCCC2)s1,1,-2,9,0
O=C(Cc1sc(-c2ccccc2)nc1-c1ccccc1)Nc1ccccc1,0,-18,-20,0
SMILES,ALR inh,PfM18AAP inh,SUMO Mot1 rescue,HIF act
O=C(CN1CCC(C(=O)c2ccc(F)cc2)CC1)Nc1ccc(F)cc1,-1,-6,26,-1
O=c1cc(OCc2ccccc2)cc[nH]1,·,·,6,·
CCCc1cc(C(=O)N2CCC(n3nccc3NC(=O)c3ccc(OC)cc3)CC2)no1,-4,-7,6,0
CCCn1c(N)c(C(=O)CSc2nc(C)nc3sc(C)c(C)c23)c(=O)[nH]c1=O,-6,·,12,0
Cc1nnc(SCC(=O)Nc2ccc3c(c2)OCO3)n(N)c1=O,94*,-2,8,-1
O=C1N/C(=N/O)S/C1=C/c1cccc([N+](=O)[O-])c1,8,3,-11,0
CCCCOC(=O)c1ccc(OC(=O)N2CCOCC2)cc1,0,0,8,1
C[C@@H]1COC(=O)[C@H](CC(=O)OC(C)(C)C)C/C=C\C[C@@H](CC(=O)NCCO)C(=O)N1,-2,·,1,·
O=C(CCN1C(=O)/C(=C/c2ccccc2Cl)SC1=S)Nc1ccccc1C(=O)O,98*,-77,3,-2
O=C(CN1CCN(Cc2ccc(Cl)cc2)CC1)N1CCc2ccccc21,-10,-5,54,0
O=C(NCC1CCCO1)C1CC(=O)N(c2ccc(Cl)cc2)C1 (centres undefined),1,1,5,0

# Source: PubChem (several laboratories)
